Laboratory results published in ChEMBL document CHEMBL2218924, “A broad activity screen in support of a chemogenomic map for kinase signalling research and drug discovery” (Biochem J, 2013).

Key:
[1] = biological target: BDNF/NT-3 growth factors receptor (Homo sapiens) (UniProt Q16620); details: at 10 µM
[2] = biological target: T1, Tyrosine-protein kinase TXK (Homo sapiens) (UniProt P42681); details: at 1 µM
T1 sequence (whole entry): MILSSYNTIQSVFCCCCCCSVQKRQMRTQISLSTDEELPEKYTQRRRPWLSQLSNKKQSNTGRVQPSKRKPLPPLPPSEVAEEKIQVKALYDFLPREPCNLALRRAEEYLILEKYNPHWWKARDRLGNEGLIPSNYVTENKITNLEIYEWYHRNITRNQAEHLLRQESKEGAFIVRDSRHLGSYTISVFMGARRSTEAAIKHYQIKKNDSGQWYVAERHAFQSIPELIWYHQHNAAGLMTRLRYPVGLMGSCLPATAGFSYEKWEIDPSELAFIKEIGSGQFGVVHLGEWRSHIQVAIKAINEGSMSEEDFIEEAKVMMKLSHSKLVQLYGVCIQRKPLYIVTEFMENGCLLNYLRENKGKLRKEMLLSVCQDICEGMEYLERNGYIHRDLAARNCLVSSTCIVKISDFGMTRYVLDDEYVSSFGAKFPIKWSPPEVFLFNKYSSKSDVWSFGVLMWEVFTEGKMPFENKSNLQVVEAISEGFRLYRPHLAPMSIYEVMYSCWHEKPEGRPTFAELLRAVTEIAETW

[3] = biological target: T1, Tyrosine-protein kinase TXK (Homo sapiens); details: at 10 µM
[4] = biological target: T2, Serine/threonine-protein kinase ULK2 (Homo sapiens) (UniProt Q8IYT8); details: at 1 µM
T2 sequence (whole entry): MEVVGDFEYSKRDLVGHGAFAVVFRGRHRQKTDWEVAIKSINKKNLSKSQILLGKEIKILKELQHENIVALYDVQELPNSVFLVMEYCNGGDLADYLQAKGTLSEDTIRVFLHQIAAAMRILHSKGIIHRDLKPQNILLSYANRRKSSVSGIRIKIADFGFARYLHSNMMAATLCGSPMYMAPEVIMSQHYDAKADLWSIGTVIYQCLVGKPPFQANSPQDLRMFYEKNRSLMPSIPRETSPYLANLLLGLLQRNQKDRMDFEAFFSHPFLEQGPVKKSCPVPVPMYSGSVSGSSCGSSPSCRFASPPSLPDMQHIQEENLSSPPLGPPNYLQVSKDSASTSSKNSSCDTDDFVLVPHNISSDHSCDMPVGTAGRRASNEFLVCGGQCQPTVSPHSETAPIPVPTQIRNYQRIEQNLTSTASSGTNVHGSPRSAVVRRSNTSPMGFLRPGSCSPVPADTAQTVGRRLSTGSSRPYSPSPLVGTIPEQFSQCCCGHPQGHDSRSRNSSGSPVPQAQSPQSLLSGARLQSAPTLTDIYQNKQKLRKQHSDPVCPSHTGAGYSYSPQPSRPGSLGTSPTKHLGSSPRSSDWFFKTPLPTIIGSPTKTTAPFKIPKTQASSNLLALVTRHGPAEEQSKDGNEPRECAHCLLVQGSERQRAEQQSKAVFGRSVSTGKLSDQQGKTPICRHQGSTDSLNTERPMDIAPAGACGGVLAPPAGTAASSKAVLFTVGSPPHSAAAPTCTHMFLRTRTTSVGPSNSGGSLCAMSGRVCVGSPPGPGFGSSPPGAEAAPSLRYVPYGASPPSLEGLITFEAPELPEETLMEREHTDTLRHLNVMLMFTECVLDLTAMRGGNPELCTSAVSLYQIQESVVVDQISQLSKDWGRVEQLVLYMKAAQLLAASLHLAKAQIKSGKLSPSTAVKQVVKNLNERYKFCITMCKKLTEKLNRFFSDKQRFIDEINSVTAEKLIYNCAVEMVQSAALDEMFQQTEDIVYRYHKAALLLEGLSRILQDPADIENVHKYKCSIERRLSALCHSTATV

[5] = biological target: T2, Serine/threonine-protein kinase ULK2 (Homo sapiens); details: at 10 µM
[6] = biological target: T3, Serine/threonine-protein kinase ULK3 (Homo sapiens) (UniProt Q6PHR2); details: at 1 µM
T3 sequence (whole entry): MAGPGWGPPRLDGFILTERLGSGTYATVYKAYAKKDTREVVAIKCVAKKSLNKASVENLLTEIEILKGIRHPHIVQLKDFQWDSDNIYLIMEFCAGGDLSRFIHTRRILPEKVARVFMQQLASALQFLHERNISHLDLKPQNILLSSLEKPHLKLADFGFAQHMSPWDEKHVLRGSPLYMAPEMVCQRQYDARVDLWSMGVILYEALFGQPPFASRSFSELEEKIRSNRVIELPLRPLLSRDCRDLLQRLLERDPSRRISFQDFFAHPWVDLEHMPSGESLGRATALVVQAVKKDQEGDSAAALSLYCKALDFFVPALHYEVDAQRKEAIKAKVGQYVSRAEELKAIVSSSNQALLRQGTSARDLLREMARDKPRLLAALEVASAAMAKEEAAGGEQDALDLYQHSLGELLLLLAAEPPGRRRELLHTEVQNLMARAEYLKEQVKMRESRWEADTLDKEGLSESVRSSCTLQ

[7] = biological target: T3, Serine/threonine-protein kinase ULK3 (Homo sapiens); details: at 10 µM
[8] = biological target: Serine/threonine-protein kinase VRK2 (Homo sapiens) (UniProt Q86Y07); details: at 1 µM
[9] = biological target: Serine/threonine-protein kinase VRK2 (Homo sapiens) (UniProt Q86Y07); details: at 10 µM
[10] = biological target: Serine/threonine-protein kinase WNK2 (Homo sapiens) (UniProt Q9Y3S1); details: at 1 µM
[11] = biological target: Serine/threonine-protein kinase WNK2 (Homo sapiens) (UniProt Q9Y3S1); details: at 10 µM
[12] = biological target: Serine/threonine-protein kinase WNK3 (Homo sapiens) (UniProt Q9BYP7); details: at 1 µM
[13] = biological target: Serine/threonine-protein kinase WNK3 (Homo sapiens) (UniProt Q9BYP7); details: at 10 µM
[14] = biological target: Tyrosine-protein kinase Yes (Homo sapiens) (UniProt P07947); details: at 1 µM
[15] = biological target: Tyrosine-protein kinase Yes (Homo sapiens) (UniProt P07947); details: at 10 µM
[16] = biological target: T4, Tyrosine-protein kinase ZAP-70 (Homo sapiens) (UniProt P43403); details: at 1 µM
T4 sequence (whole entry): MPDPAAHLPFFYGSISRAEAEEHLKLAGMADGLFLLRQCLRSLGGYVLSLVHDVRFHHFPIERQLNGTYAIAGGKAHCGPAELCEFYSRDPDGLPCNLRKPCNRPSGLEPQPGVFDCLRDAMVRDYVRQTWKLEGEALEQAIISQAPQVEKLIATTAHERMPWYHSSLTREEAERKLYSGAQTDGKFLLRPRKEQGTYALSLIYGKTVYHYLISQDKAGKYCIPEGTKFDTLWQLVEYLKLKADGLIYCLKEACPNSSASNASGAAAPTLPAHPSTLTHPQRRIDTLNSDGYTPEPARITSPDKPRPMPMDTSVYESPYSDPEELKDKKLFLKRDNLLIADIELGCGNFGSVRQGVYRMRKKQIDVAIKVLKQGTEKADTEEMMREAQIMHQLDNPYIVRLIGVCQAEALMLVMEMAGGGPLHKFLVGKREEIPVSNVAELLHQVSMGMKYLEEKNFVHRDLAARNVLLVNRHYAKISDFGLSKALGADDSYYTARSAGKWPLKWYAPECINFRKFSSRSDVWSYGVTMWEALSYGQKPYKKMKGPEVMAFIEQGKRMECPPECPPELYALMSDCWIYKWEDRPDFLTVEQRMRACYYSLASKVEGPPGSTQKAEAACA

[17] = biological target: Death-associated protein kinase 3 (Homo sapiens) (UniProt O43293); details: at 1 µM
[18] = biological target: Death-associated protein kinase 3 (Homo sapiens) (UniProt O43293); details: at 10 µM
[19] = biological target: RAF proto-oncogene serine/threonine-protein kinase (Homo sapiens) (UniProt P04049); details: at 1 µM
[20] = biological target: RAF proto-oncogene serine/threonine-protein kinase (Homo sapiens) (UniProt P04049); details: at 10 µM

Serine/threonine-protein kinase WNK2 (Homo sapiens), sequence (Q9Y3S1 whole entry): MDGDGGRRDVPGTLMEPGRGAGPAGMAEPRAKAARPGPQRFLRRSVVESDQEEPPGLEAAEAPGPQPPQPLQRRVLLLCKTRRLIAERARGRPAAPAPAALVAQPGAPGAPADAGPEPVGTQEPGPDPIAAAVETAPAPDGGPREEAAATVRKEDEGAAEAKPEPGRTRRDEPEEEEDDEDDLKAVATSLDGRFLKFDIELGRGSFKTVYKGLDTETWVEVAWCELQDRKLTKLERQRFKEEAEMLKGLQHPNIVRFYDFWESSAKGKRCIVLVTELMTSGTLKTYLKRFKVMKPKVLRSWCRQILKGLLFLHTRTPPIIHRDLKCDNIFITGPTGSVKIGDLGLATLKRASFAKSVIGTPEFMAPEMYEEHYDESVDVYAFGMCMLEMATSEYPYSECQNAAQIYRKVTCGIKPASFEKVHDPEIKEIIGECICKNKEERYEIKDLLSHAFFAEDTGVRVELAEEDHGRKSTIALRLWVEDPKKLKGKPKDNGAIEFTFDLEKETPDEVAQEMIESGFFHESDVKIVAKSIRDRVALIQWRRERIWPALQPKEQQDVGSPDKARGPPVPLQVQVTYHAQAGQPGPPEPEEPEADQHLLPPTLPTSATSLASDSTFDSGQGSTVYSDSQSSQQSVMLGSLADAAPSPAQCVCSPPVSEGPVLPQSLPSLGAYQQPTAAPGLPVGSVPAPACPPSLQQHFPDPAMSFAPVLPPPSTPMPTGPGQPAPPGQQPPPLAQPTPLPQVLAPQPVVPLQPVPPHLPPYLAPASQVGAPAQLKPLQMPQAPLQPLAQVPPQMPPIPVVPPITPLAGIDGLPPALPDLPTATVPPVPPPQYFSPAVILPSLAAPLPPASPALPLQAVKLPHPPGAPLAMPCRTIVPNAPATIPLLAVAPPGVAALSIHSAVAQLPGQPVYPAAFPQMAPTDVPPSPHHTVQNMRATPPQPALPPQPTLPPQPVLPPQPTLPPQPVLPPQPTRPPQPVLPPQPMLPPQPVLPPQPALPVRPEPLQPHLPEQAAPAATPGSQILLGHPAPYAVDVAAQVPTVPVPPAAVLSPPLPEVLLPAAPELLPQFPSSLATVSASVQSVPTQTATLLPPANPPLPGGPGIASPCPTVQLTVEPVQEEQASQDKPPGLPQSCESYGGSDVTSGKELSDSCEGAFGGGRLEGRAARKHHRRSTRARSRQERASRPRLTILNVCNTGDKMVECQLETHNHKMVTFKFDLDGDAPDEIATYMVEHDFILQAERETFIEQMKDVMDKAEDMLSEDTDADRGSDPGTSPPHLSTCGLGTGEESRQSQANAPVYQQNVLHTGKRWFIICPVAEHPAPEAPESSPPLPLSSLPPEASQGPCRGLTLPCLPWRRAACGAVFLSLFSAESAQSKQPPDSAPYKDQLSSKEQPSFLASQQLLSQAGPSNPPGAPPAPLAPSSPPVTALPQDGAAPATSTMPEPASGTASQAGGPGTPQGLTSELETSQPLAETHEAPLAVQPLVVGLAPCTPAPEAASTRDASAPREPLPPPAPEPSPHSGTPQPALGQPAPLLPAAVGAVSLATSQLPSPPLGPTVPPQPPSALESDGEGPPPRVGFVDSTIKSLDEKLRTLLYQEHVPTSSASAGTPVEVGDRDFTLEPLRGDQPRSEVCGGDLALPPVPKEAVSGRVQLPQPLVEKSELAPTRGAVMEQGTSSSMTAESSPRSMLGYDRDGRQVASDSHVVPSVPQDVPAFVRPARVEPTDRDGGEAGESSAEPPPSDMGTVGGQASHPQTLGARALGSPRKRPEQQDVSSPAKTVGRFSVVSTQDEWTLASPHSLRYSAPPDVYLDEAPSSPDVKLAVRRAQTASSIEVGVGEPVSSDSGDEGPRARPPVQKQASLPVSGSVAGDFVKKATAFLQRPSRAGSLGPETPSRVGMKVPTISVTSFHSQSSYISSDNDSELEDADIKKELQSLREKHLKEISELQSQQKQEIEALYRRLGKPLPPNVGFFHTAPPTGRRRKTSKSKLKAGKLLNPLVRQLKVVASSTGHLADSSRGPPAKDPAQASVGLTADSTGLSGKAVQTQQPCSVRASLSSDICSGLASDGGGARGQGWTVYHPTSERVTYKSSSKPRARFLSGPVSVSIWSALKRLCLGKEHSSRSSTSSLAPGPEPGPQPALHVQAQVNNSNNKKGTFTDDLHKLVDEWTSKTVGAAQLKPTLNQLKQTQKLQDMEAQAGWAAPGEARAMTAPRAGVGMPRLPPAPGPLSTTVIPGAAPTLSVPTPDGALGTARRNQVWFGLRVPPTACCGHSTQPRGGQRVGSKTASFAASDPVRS
BDNF/NT-3 growth factors receptor (Homo sapiens), sequence (Q16620 32-822 limits assumed): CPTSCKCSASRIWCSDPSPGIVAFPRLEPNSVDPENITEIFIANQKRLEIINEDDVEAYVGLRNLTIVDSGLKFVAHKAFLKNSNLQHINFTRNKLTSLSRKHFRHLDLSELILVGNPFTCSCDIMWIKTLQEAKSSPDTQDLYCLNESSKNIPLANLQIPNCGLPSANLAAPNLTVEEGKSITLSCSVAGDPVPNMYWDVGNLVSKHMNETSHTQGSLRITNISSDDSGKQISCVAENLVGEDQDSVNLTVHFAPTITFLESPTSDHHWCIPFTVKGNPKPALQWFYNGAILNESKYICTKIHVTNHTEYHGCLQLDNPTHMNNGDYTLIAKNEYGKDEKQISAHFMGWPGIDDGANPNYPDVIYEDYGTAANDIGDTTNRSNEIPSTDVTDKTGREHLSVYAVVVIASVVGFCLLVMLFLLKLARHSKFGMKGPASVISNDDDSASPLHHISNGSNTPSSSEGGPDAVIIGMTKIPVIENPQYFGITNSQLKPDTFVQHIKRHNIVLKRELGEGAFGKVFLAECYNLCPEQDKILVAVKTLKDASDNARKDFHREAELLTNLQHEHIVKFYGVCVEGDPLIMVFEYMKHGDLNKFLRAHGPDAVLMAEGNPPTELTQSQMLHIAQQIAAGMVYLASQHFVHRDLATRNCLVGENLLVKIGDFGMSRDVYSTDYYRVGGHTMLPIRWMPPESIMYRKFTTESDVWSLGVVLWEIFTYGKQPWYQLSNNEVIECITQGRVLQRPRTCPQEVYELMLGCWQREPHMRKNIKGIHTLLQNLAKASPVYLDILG
Serine/threonine-protein kinase VRK2 (Homo sapiens), sequence (Q86Y07 whole entry): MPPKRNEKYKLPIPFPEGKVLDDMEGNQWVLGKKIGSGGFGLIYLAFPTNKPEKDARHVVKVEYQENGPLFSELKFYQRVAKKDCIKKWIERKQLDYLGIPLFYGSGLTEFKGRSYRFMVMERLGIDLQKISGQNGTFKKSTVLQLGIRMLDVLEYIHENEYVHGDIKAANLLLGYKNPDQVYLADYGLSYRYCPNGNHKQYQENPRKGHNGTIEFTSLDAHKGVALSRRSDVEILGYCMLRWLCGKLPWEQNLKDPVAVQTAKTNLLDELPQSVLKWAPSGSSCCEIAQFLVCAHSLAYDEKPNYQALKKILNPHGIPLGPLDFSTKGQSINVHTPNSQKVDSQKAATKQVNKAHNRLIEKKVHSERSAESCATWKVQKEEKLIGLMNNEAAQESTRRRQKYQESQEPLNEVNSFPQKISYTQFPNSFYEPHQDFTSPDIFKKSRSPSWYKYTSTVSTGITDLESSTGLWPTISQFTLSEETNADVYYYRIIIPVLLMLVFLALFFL
RAF proto-oncogene serine/threonine-protein kinase (Homo sapiens), sequence (P04049 whole entry): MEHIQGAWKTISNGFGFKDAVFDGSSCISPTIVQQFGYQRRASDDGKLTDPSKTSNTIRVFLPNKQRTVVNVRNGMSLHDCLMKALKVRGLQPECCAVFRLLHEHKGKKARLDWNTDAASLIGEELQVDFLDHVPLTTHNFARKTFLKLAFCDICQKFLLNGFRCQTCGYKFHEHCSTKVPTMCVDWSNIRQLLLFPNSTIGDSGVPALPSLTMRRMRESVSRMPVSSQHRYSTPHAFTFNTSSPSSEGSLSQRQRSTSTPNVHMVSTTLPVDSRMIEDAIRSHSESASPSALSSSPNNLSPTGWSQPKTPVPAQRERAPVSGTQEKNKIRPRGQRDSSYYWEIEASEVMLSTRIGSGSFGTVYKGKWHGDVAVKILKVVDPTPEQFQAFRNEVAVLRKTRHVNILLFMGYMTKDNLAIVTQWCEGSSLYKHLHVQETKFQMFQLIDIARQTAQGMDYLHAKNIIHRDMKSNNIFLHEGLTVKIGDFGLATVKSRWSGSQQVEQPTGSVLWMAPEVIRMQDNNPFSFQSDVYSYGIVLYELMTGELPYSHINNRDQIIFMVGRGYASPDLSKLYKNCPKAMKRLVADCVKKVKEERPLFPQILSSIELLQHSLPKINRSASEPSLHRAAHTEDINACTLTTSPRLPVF
Death-associated protein kinase 3 (Homo sapiens), sequence (O43293 whole entry, looked up): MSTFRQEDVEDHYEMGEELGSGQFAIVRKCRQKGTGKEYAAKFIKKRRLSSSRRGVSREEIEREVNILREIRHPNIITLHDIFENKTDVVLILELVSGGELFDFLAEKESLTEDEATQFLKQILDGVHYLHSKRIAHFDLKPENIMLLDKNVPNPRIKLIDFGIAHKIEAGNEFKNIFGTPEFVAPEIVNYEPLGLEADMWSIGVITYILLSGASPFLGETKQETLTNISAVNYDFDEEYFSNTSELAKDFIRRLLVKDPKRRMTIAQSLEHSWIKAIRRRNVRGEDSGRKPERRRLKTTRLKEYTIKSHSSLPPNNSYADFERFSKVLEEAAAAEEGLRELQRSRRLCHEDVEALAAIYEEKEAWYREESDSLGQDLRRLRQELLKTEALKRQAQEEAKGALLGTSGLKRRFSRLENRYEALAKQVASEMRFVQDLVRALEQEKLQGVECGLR

In the case of `COc1ccc(OC)c2c(=S)c3ccccc3[nH]c12`, the residual activity [1] is reported as 92%, the residual activity [2] is reported as 84% and the residual activity [3] is reported as 86%. The residual activity [4] was 100%, the residual activity [5] was 102% and the residual activity [6] was 86%. The residual activity [7] was 101%, the residual activity [8] was 91% (inactive) and the residual activity [9] was 86%. For the same molecule, the residual activity [10] was 86% (inactive), the residual activity [11] was 87% and the residual activity [12] was 89% (inactive). It also gave a residual activity [13] of 89%, a residual activity [14] of 100% and a residual activity [15] of 100%. It also gave a residual activity [16] of 90%, a residual activity [17] of 93% and a residual activity [18] of 90%. It also gave a residual activity [19] of 87% and a residual activity [20] of 83%.

For `O=C1Nc2cc(Br)ccc2/C1=C1/Nc2ccccc2/C1=N\O`, the residual activity [1] was -1%, the residual activity [2] was 13% and the residual activity [3] was 23%. It also gave a residual activity [4] of 102%, a residual activity [5] of 98% and a residual activity [6] of 55%. The residual activity [7] was 16%, the residual activity [8] was 94% (inactive) and the residual activity [9] was 90%. For the same molecule, the residual activity [10] was 89% (inactive), the residual activity [11] was 91% and the residual activity [12] was 93% (inactive). For the same molecule, the residual activity [13] was 93%, the residual activity [14] was 1% and the residual activity [15] was 4%. The residual activity [16] was 97%, the residual activity [17] was 38% and the residual activity [18] was 18%. The residual activity [19] was 77% and the residual activity [20] was 68%.

With `Cc1nc2cc3nc(-c4cccs4)cnc3cc2n1C` the residual activity [1] was 45%, the residual activity [2] was 108% and the residual activity [3] was 75%. The residual activity [4] was 108%, the residual activity [5] was 107% and the residual activity [6] was 106%. The residual activity [7] was 85%, the residual activity [8] was 111% (inactive) and the residual activity [9] was 84%. The residual activity [10] was 117% (inactive), the residual activity [11] was 94% and the residual activity [12] was 124% (inactive). The residual activity [13] was 71%, the residual activity [14] was 106% and the residual activity [15] was 59%. The residual activity [16] was 135%, the residual activity [17] was 97% and the residual activity [18] was 102%. It also gave a residual activity [19] of 97% and a residual activity [20] of 95%.

`O=C(Nc1cccc(Nc2cc(Nc3cccc(C(F)(F)F)c3)ncn2)c1)C1CC1` gave a residual activity [1] of 37%, a residual activity [2] of 109% and a residual activity [3] of 69%. The residual activity [4] was 103%, the residual activity [5] was 103% and the residual activity [6] was 110%. The residual activity [7] was 94%, the residual activity [8] was 107% (inactive) and the residual activity [9] was 77%. For the same molecule, the residual activity [10] was 103% (inactive), the residual activity [11] was 81% and the residual activity [12] was 95% (inactive). It also gave a residual activity [13] of 85%, a residual activity [14] of 76% and a residual activity [15] of 60%. The residual activity [16] was 97%, the residual activity [17] was 89% and the residual activity [18] was 112%. It also gave a residual activity [19] of 91% and a residual activity [20] of 87%.

`COc1ccc(S(=O)(=O)N(CCO)c2ccccc2CN(C)C/C=C/c2ccc(Cl)cc2)cc1` gave a residual activity [1] of 61%, a residual activity [2] of 94% and a residual activity [3] of 67%. The residual activity [4] was 113%, the residual activity [5] was 94% and the residual activity [6] was 93%. For the same molecule, the residual activity [7] was 95%, the residual activity [8] was 102% (inactive) and the residual activity [9] was 80%. For the same molecule, the residual activity [10] was 100% (inactive), the residual activity [11] was 88% and the residual activity [12] was 100% (inactive). The residual activity [13] was 88%, the residual activity [14] was 119% and the residual activity [15] was 79%. For the same molecule, the residual activity [16] was 105%, the residual activity [17] was 96% and the residual activity [18] was 96%. For the same molecule, the residual activity [19] was 78% and the residual activity [20] was 73%.

For `CC#CC(=O)Nc1cc2c(Nc3ccc(F)c(Cl)c3)ncnc2cn1`, the residual activity [1] was 103%, the residual activity [2] was 52% and the residual activity [3] was 14%. The residual activity [4] was 99%, the residual activity [5] was 97% and the residual activity [6] was 116%. The residual activity [7] was 97%, the residual activity [8] was 97% (inactive) and the residual activity [9] was 92%. For the same molecule, the residual activity [10] was 103% (inactive), the residual activity [11] was 84% and the residual activity [12] was 102% (inactive). For the same molecule, the residual activity [13] was 79%, the residual activity [14] was 101% and the residual activity [15] was 90%. The residual activity [16] was 103%, the residual activity [17] was 90% and the residual activity [18] was 100%. The residual activity [19] was 82% and the residual activity [20] was 92%.
